Screen size: about 16,000 compounds; about 2,600 (16%) were called active. Not shown: some 20% with an inconclusive outcome. Only a sample is shown. Values without a mark were called inactive. Calls follow the shape of the dose curve; as a rule, active = well fitted curve in the direction sought with a large enough effect; inconclusive = small, poorly fitted or top-dose-only effect, or effect the other way; inactive = no such curve, though single readings can be large or run the other way.
Target: Cytochrome P450 2D6 (Homo sapiens) (UniProt P10635)
Experiment: Cytochrome panel assay with activity outcomes
Conditions: recombinant CYP, pro-luciferin dealkylation, luminescence, p450-cyp2d6; series mostly up to 57.1 µM; activity, negative = inhibition: at the top concentration
% is scaled to controls: 0 for no effect and ±100 for the full control effect.

Cytochrome P450 2D6 (Homo sapiens), sequence (P10635 whole entry, looked up): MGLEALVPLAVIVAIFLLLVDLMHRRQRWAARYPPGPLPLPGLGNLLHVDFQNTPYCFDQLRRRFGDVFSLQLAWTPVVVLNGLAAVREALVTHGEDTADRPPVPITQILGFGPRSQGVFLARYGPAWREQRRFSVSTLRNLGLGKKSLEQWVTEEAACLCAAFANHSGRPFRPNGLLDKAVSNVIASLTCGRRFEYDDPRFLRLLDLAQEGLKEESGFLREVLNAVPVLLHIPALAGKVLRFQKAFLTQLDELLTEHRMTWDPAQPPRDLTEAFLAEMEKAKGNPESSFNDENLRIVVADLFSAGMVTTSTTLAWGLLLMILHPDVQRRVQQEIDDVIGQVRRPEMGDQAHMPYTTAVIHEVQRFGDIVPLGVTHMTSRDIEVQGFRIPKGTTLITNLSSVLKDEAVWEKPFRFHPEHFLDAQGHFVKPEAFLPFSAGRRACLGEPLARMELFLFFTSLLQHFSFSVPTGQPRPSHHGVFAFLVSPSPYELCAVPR

Row | SMILES | activity, negative = inhibition | AC50
1 | Cc1cccn2c(=O)c(C=NCc3ccco3)c(Nc3ccc(SC(F)F)cc3)nc12 | 3.01% | –
2 | CCOC(=O)C1(C(=O)O)NC(=O)CC1c1ccccc1 (centres undefined) | -5.68% | –
3 | C=CC[C@@H](C(=O)O)c1ccccc1 | 1.94% [at 11.4 µM] | –
4 | COc1ccc(N(CC(=O)O)N=O)cc1 | 8.99% [at 11.4 µM] | –
5 | c1cc(NNc2cccc(-c3nn[nH]n3)c2)cc(-c2nn[nH]n2)c1 | 16.4% [at 11.4 µM] | –
6 | CCOC(=S)NC(=O)c1sc2ccccc2c1Cl | -9.37% | –
7 | C=CCNC(=S)N/N=C/c1ccc(OCc2ccccc2)cc1 | -3.46% | –
8 | CCOc1ccc(C2=Nn3c(nnc3-c3ccco3)SC2)cc1 | -6.18% | –
9 | O=C(Nc1ccccc1)N(Cc1ccccc1)CC(O)C(F)(F)F (centres undefined) | -12.8% | –
10 | COc1ccc2oc(-c3ccc(C)c(NC(=O)c4ccc(N5CCOCC5)c([N+](=O)[O-])c4)c3)nc2c1 | -9.69% | –
11 | Nc1cc(=O)[nH]c(SCC(=O)Nc2ccc(S(=O)(=O)N3CCOCC3)cc2)n1 | -25.6% | –
12 | O=C(CSc1nc2nc(-c3cccs3)cc(C(F)(F)F)c2c(=O)[nH]1)NCc1ccco1 | 10.3% | –
13 | Cc1cc(NC(=O)c2ccco2)ccc1-n1cnnn1 | -7.42% | –
14 | c1ccc2c[n+](Cc3ccnc4ccccc34)ccc2c1 | – | 3.16 µM (active)
15 | COc1cc(NC(=O)c2cc3ccccc3o2)c(OC)cc1Br | -2.15% | –
16 | Cc1ccc(CS(=O)(=O)CCC(=O)NCc2cccs2)cc1 | – | 11.2 µM (active)
17 | Cc1nc(NC(=O)c2ccccc2)sc1-c1csc(Nc2ccc(F)cc2)n1 | -28.9% | –
18 | CCCCNCCOCCSc1ccc(Cl)cc1 | – | 1.58 µM (active)
19 | O=C(NNS(=O)(=O)c1ccc(Cl)cc1)c1cnn(-c2ccccc2)c1-n1cccc1 | – | 2 µM (active)
20 | CCN(c1ccccc1)S(=O)(=O)c1ccc(NC(=S)NC(=O)c2cccs2)cc1 | -14.7% | –
21 | Cc1cccc(C)c1NC(=O)CS(=O)CC(=O)Nc1ccc(F)cc1F (centres undefined) | -20.9% | –
22 | NC(=S)NCCC[C@@H](N)C(=O)O | -2% | –
23 | O=C(NOC(=O)c1cc(Br)ccc1Cl)c1cccs1 | 3.2% | –
24 | Cc1ccc(/C=N/n2c(COc3ccccc3)n[nH]c2=S)s1 | -22.5% | –
25 | CCOC(=O)COc1c(OC)cc(Cl)cc1C1Nc2ccccc2C(=O)N1c1cccc(C)c1 (centres undefined) | -3.19% | –
26 | Clc1ccc2[nH]cc(-c3nnnn3-c3ccccc3)c2c1 | – | 28.2 µM (active)
27 | O=C(O)Cc1cc(Cl)ccc1O | 16.8% [at 11.4 µM] | –
28 | Cc1cc(C)n(Cc2ccc(NC(=O)c3ccc(COc4ccccc4Br)cc3)cc2)n1 | -11.6% | –
29 | Fc1cc(Br)ccc1NC(=S)NCCc1ccccc1 | – | 20 µM (active)
